Screening results deposited in PubChem by Johns Hopkins Ion Channel Center.
KCNQ2 pot = KCNQ2 (rat) channel potentiation. CHO-K1 KCNQ2, FluxOR thallium flux fluorescence; hits give high values. B-score at 10 µM. actives 0.54% (n = 310,000). AID 2239;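 active means fluorescence ratio B-score at least 3 SD of library B-scores, with initial fluorescence B-score within 3 of them, cut at about 5.3 in these data; same plate scores as AID 2156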;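 further: B-score of peak minus minimum over baseline fluorescence ratio after K+ and Tl+ stimulus; positive B-score means potentiation of KCNQ2 with more thallium influx and brighter signal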
KCNQ2 inh = inhibitors of rat KCNQ2 potassium channel. O88943. CHO-K1 KCNQ2, FluxOR thallium flux, 20 min; hits give low values. B-score at 10 µM. actives 1.1% (n = 310,000);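 active means fluorescence ratio B-score at most minus 3 library SDs, with starting brightness B-score within 2 library SDs, cut at about -5.5 in these data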
Kir21 confirm = confirmation of mouse Kir2.1 potassium channel inhibitors | actives 41% (n = 2,300) | Tl flux remaining, % of negative control (hits give low values), % at 10 µM | shares compounds with KCNQ2 pot | Kir2.1-expressing cells, FluxOR thallium flux fluorescence; hits give low values;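 active means Primary-screen hit whose thallium flux fell at least 3 control SD below untreated wells in both duplicates, with normal baseline fluorescence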;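 further: 0% = blank wells without stimulus and 100% = stimulated no-compound controls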
HEK293 ctr = parental HEK293 activity in Kir2.1 inhibitor counter-screen. shares compounds with KCNQ2 pot. parental HEK293 cells, FluxOR thallium flux fluorescence; 0% = unstimulated blank wells. FluxOR signal as % of negative control (100 = no effect), % at 10 µM. actives 19% (n = 2,300). AID 2105;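 active means dye signal at least 3 control SD above or below untreated wells in both duplicates, raw fluorescence within 3, either direction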;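 further: percent is based on the flux ratio of peak minus minimum fluorescence over baseline F0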
CHO-K1 Tl ctr = counter-screen for KCNQ2 potentiators: effect in parental CHO-K1 cells. shares compounds with KCNQ2 pot. FluxOR thallium flux fluorescence; zero = vehicle mean+3SD, 100% = vehicle-minus-blank window. activity increase over 3SD of controls, % at 10 µM. actives 43% (n = 1,200). AID 2282;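 active means signal rise of at least 3 SD above the untreated control mean, in both duplicate wells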;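 further: counter screen of KCNQ2 potentiator hits so any rise reflects channel-independent effects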
KCNQ1 pot spec = human KCNQ1 counter-target activity of KCNQ2 potentiators | shares compounds with KCNQ2 pot | CHO KCNQ1 stable, FluxOR thallium flux fluorescence; beyond 3SD, as % of vehicle-control signal | activation over 3SD threshold, % at 10 µM | actives 28% (n = 1,200) | AID 2283;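 active means fluorescence ratio rise of at least 3 SD of vehicle wells above their mean, in both replicate wells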;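 further: 0% = vehicle mean plus 3 SD and 100% = vehicle minus unstimulated blank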
KCNQ2 pot confirm = confirmation of rat KCNQ2 potassium channel potentiators. actives 68% (n = 1,200). shares compounds with KCNQ2 pot. CHO-KCNQ2 cells, FluxOR thallium flux fluorescence. potentiation, less the hit threshold, % at 10 µM;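 active means fluorescence ratio rising 3 SD or more over the vehicle control mean in both replicates, plus primary screen hit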;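 further: peak minus minimum thallium fluorescence divided by baseline after K/Tl stimulus; 0% = vehicle mean plus 3 SD and 100% = vehicle minus unstimulated blank difference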
Kir2-1 sel = mouse Kir2.1 off-target activity of KCNQ2 potentiators. shares compounds with KCNQ2 pot. actives 2% (n = 1,200). activity over 3SD threshold, % at 10 µM. HEK293 Kir2.1, FluxOR thallium flux fluorescence;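 active means fluorescence ratio rise of at least 3 SD above the vehicle-control mean, seen in both replicates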;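 further: 0% = vehicle mean plus 3 SD and 100% = vehicle minus no-stimulus blank window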
KCNQ2 W236L MoA = rat KCNQ2 W236L mutant potentiation by KCNQ2 potentiators; shares compounds with KCNQ2 pot; CHO KCNQ2-W236L, automated patch clamp current; current increase over 3SD of negative controls (%), hits give high values, % at 25 µM; actives 10% (n = 940); AID 2558;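 active means current increase at least 3 SD of the untreated controls above them in both duplicate recordings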
Target sequence (O88943 whole entry W236L, looked up): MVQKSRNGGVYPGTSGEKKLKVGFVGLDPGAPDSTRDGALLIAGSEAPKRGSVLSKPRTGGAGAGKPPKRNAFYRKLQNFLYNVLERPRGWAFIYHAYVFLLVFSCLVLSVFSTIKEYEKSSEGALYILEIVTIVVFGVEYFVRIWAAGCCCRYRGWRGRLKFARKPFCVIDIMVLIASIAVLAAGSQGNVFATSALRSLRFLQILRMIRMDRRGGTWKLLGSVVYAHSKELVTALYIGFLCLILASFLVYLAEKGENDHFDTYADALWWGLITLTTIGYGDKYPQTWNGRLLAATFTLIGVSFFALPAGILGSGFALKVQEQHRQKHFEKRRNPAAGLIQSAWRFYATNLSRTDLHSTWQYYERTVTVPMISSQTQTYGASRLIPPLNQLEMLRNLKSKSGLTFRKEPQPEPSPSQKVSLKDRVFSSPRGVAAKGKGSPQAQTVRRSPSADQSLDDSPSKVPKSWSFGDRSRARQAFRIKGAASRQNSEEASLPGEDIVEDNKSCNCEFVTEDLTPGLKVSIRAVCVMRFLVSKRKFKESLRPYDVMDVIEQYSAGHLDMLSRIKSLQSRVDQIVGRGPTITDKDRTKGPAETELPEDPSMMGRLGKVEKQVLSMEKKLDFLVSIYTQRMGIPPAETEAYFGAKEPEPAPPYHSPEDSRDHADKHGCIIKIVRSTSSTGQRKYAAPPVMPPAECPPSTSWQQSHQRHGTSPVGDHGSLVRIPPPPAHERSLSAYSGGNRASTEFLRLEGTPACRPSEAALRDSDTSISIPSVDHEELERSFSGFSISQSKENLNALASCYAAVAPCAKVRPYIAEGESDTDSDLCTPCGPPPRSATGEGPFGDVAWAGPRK
* = called active by the depositor; i = inactive; . = no result given. Hits are enriched below; roughly 1.6% of the tested compounds scored in any of these assays.

SMILES	KCNQ2 pot	KCNQ2 inh	Kir21 confirm	HEK293 ctr	others
Cc1ccc(C2CC(=O)NC(SCc3ccccc3)=C2C#N)o1 (centres undefined)	.	i	43.5%*	i
C/C(CCC(=O)O)=N/Nc1ccc([N+](=O)[O-])cc1[N+](=O)[O-]	1.62	i	.	.
O=C(Nc1cccnc1)c1ccc(Cl)c(Cl)c1	8.08*	i	i	i	CHO-K1 Tl ctr=18.0*;KCNQ1 pot spec=-5.6;KCNQ2 pot confirm=21.0*;Kir2-1 sel=-32.1;KCNQ2 W236L MoA=10.8%*
COc1ccc(NC(C)=O)cc1CNC(=O)COc1ccccc1C(=O)Nc1cccc(C)c1C	0.3	i	.	.
O=C(CCCCl)NC(=S)Nc1cc(C(F)(F)F)ccc1N1CCOCC1	0.03	i	.	.
Cc1ccc(C(=O)NNC(=O)c2ccc3ncccc3c2)cc1	0.55	i	.	.
CC(C)(C)C(=O)/C=C/Nc1ccccc1O	8.99*	i	i	71.0%*	CHO-K1 Tl ctr=-12.2;KCNQ1 pot spec=78.4*;KCNQ2 pot confirm=59.3*;Kir2-1 sel=-13.7;KCNQ2 W236L MoA=1.6%*
COc1ccc(C(=O)OC(COc2ccccc2)Cn2ccnc2)cc1 (centres undefined)	.	i	54.5%*	i
Cc1ccc(S(=O)(=O)NCCSc2nnnn2-c2cc(C)ccc2C)cc1	0.86	i	.	.
COc1ccc(CCN2CCC(Nc3nc4ccccc4n3Cc3ccc(F)cc3)CC2)cc1	.	i	i	i
CCS(=O)(=O)N1CCC(C(=O)NCc2cccc(OC)c2)CC1	0.09	i	.	.
O=C(Nc1cccc2ncccc12)C12CC3CC(CC(C3)C1)C2	1.21	i	.	.
Cc1cc(N2CCCCC2)nc(SCC(=O)c2ccccc2)n1	.	i	.	.
O=C(C[n+]1ccccc1)N/N=C/c1ccco1	0.64	i	.	.
CCCN(Cc1nnc(-c2ccccc2Cl)o1)C(=O)c1cccc(S(=O)(=O)N2CCOCC2)c1	.	i	.	.
COc1cccc(N2CCc3c(C)nc4ccc(Cl)cc4c32)c1	.	i	19.5%*	i
O=S(=O)(NCCc1ccccn1)c1ccc(OC(F)(F)F)cc1	.	i	.	.
COc1ccc(C[C@H]2CN3C(=NC[C@@H]3Cc3ccc(O)cc3)N2C[C@H](C)NC(=O)c2ccc(C)c(Br)c2)cc1	.	i	48.0%*	i
Cc1ccc(C(C)C)c(OCC(O)CN2CCc3ccccc3C2)c1 (centres undefined)	.	i	63.0%*	i
O=c1[nH]c(=S)[nH]c2c1CN(Cc1ccc(F)cc1)CC2	1.25	i	.	.
Cc1ccc2nc(NCc3ccccc3)[nH]c2c1	.	i	22.5%*	i
CC(C(=O)N1CCCCC1)n1ncn2cccc2c1=O (centres undefined)	0.51	i	.	.
COc1ccccc1NC(=O)C1CC(C(C)C)OC1=O (centres undefined)	0.34	i	.	.
CCOCc1cn(CC(=O)c2ccc(Cl)cc2)c(C)nc1=N	1.82	i	.	.
O=C(O)c1cc(NN=Nc2ccc(Br)cc2)cc([N+](=O)[O-])c1	7.43*	i	i	i	CHO-K1 Tl ctr=-2.2;KCNQ1 pot spec=33.0*;KCNQ2 pot confirm=16.3*;Kir2-1 sel=-38.0;KCNQ2 W236L MoA=i
SMILES	KCNQ2 pot	KCNQ2 inh	Kir21 confirm	HEK293 ctr	others
Cc1ccc(-n2cccc2C(=S)N=P(N(C)C)(N(C)C)N(C)C)cc1	.	i	i	i
CCOc1ccc(C2/C(=C(\O)c3ccc4c(c3)OCCO4)C(=O)C(=O)N2CCN2CCOCC2)cc1OCC (centres undefined)	0.63	i	.	.
Cn1c(=O)n(C)c2cc([N+](=O)[O-])c(N3CCN(CCO)CC3)cc21	.	i	.	.
O=C(Nc1nnc(-c2ccc(Br)cc2)o1)c1ccco1	16.5*	i	i	i	CHO-K1 Tl ctr=-6.3;KCNQ1 pot spec=-17.1;KCNQ2 pot confirm=18.8*;Kir2-1 sel=-32.0;KCNQ2 W236L MoA=i
Cc1ccc(N2CC(C(=O)OCC(=O)NNC(=O)c3ccccc3)CC2=O)cc1 (centres undefined)	.	i	.	.
CCc1nn(C(C)C(=O)N2CCN(Cc3ccccc3)CC2)c(=O)c2cc3occc3n12 (centres undefined)	.	i	.	.
OCCCCNCc1ccc(OCc2ccc(Cl)cc2Cl)cc1	.	i	33.0%*	i
COc1ccc2ccccc2c1CNC(C)CCc1ccccc1 (centres undefined)	.	i	40.5%*	i
CC(C)c1ccc(NC(=O)NC2(C(=O)NCc3cccnc3)CCCCC2)cc1	0.09	i	.	.
OCOCCCn1c(C2CCCN2c2nc(-c3ccc(F)cc3)cs2)nc2cc(Cl)c(N3CCCCC3)cc21 (centres undefined)	6.89*	i	i	i	CHO-K1 Tl ctr=57.5*;KCNQ1 pot spec=-17.8;KCNQ2 pot confirm=-4.0;Kir2-1 sel=-24.1
C/C(CCN1CCc2nc(-c3ccccc3)c(-c3ccccc3)cc2C1)=N\O[C@@H](C)c1cc(-c2c(C)cc(C)cc2C)no1	.	i	.	.
O=C(c1ccco1)[C@@H]1[C@@H]2C(=O)N(c3ccccc3)C(=O)[C@@H]2C2c3ccccc3C=CN21 (some centres undefined)	.	i	.	.
OCCCn1c(C2CCCN2c2nc(-c3ccc(F)cc3)cs2)nc2cc(Cl)c(Cl)cc21 (centres undefined)	0.26	i	.	.
Cc1c(Cl)cccc1NC(=O)C(=O)NNC(=O)c1ccccc1F	22.5*	i	i	425.5%*	CHO-K1 Tl ctr=-6.1;KCNQ1 pot spec=-10.6;KCNQ2 pot confirm=73.1*;Kir2-1 sel=-7.0;KCNQ2 W236L MoA=i
COc1ccc(CNc2nc3ccccc3n2CCN2CCCCC2)cc1	.	i	.	.
CCOC(=O)c1c(NS(=O)(=O)c2ccc(Br)cc2)sc2c1CCC2	18.1*	i	i	255.0%*	CHO-K1 Tl ctr=41.4*;KCNQ1 pot spec=86.6*;KCNQ2 pot confirm=58.9*;Kir2-1 sel=-26.1;KCNQ2 W236L MoA=i
Cc1cccc(CSCCNC(=O)COc2ccc(Cl)cc2)c1	.	i	.	.
COc1ccc(CNS(=O)(=O)c2c(C)[nH]c(C)c2C(=O)N2CCCC2)cc1	.	i	.	.
CCOc1ccc(NS(=O)(=O)c2ccc(C(=O)NCC(c3ccc(OC)cc3)N3CCCC3)cc2)cc1 (centres undefined)	.	i	.	.
COc1ccc(S(=O)(=O)NCCSCc2ccco2)cc1C	.	i	.	.
O=C(O)c1ccc(Nc2cc(Cl)c3nonc3c2[N+](=O)[O-])cc1	1.14	i	.	.
CCCN1C(=O)/C(=C/c2ccco2)SC1=Nc1ccc(OC)cc1	.	i	.	.
CCC(=NCc1ccccc1)c1c(C(F)(F)F)[nH]n(-c2nc3ccccc3s2)c1=O	.	i	.	.
CNC(=O)c1nnsc1S(=O)(=O)c1ccc(Cl)cc1	-7.12	-7.12*	i	i
O=C(O)CSc1nnc(CNc2ccc(F)cc2)n1-c1ccccc1	0.62	i	.	.
COc1ccc(S(=O)(=O)N(CC(=O)NCc2ccncc2)Cc2ccccc2)cc1	.	i	.	.
COc1ccc(/C=C2\SC(=S)N(N3CCOCC3)C2=O)c(OC)c1	.	i	.	.
